For four compounds, outcome and AC50 results are on record in PubChem BioAssay (EPA / NIEHS).

Active and inactive are the calls of the source. Rule for the calls: active = hit-call score of the fitted dose curve at least 0.9, where 1 is the maximum; inactive = score below 0.9.

Read-out in assay [1]: TIMP metallopeptidase inhibitor 1 (TIMP1), TIMP1 (gene 7076)
Description: BSK_hDFCGF_TIMP1: BioMAP Diversity Plus: hDFCGF Assay for TIMP metallopeptidase inhibitor 1 (TIMP1) Biomarker Activity (AID 2283062). As to conditions: primary human foreskin fibroblasts; actives raise or lower the signal. Summed up:
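Fibroblasts from human foreskin are treated with test chemical and harvested at 24 h. TIMP-1 is quantified by ELISA, and gain or loss of signal is scored against DMSO.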

Read-out in assay [2]: Monokine induced gamma interferon (MIG), CXCL9 (gene 4283)
Description: BSK_hDFCGF_MIG: BioMAP Diversity Plus: hDFCGF Assay for Monokine induced gamma interferon (MIG) Biomarker Activity (AID 2283063). As to conditions: primary human foreskin fibroblasts; actives raise or lower the signal. Summed up:
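MIG signal, determined by ELISA, reflects 24 h chemical exposure of human skin primary fibroblasts. DMSO serves as negative control and baseline.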

Read-out in assay [3]: Matrix Metallopeptidase 1 (MMP1), MMP1 (gene 4312)
The experiment in a line: BSK_hDFCGF_MMP1: BioMAP Diversity Plus: hDFCGF Assay for Matrix Metallopeptidase 1 (MMP1) Biomarker Activity (AID 2283064). Particulars: primary human foreskin fibroblasts; actives raise or lower the signal. Summed up: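 ELISA read-out of MMP1 from human foreskin fibroblasts (primary skin cells), 24 h post-dose. Gain or loss of signal was fitted bidirectionally versus DMSO negative control; cytotoxicity was checked by SRB in parallel cultures.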

Read-out in assay [4]: Vascular cell adhesion molecule 1 (VCAM1), VCAM1 (gene 7412)
The experiment in a line: BSK_hDFCGF_VCAM1: BioMAP Diversity Plus: hDFCGF Assay for Vascular cell adhesion molecule 1 (VCAM1) Biomarker Activity (AID 2283065).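 For AC50: VCAM-1 protein level quantified by ELISA after 24 h chemical exposure.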 Particulars: primary human foreskin fibroblasts; actives raise or lower the signal. In a few lines: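 Cells are dosed, cultured for 24 h, then VCAM-1 is quantified by ELISA; signal increases and decreases are both fitted relative to DMSO.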

Read-out in assay [5]: Intercellular Adhesion Molecule 1 (ICAM1), ICAM1 (gene 3383)
Description: BSK_KF3CT_ICAM1: BioMAP Diversity Plus: KF3CT Assay for Intercellular Adhesion Molecule 1 (ICAM1) Biomarker Activity (AID 2283067). Particulars: primary human keratinocytes with fibroblasts; actives raise or lower the signal. In a few lines: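 Dose the keratinocyte/fibroblast co-culture, wait 24 h, measure ICAM-1 by ELISA, then fit increases or decreases against DMSO. Cytotoxicity is checked in parallel cultures by SRB total-protein staining.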

Read-out in assay [6]: Interferon-gamma inducible Protein 10 (IP10), CXCL10 (gene 3627)
The experiment in a line: BSK_KF3CT_IP10: BioMAP Diversity Plus: KF3CT Assay for Interferon-gamma inducible Protein 10 (IP10) Biomarker Activity (AID 2283068). Particulars: primary human keratinocytes with fibroblasts; actives raise or lower the signal. Summed up: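 ELISA read-out of IP-10 after 24 h chemical dosing of human skin primary co-culture (keratinocytes, foreskin fibroblasts). Gain or loss of signal relative to DMSO, bidirectional curve fit.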

The nature of assay [7]: BSK_KF3CT_SRB: Viability Assessment in the BioMAP Diversity Plus: KF3CT Assay (AID 2283069). Particulars: primary human keratinocytes with fibroblasts. Summed up: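 SRB read-out at 560 nm (0.1% stain, TCA-fixed cells) gauges overt cytotoxicity in a human skin keratinocyte–fibroblast co-culture 24 h post-dosing. Signal change was fitted bidirectionally relative to DMSO control.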

Read-out in assay [8]: Interleukin-1 alpha (IL1a), IL1A (gene 3552)
The experiment in a line: BSK_KF3CT_IL1a: BioMAP Diversity Plus: KF3CT Assay for Interleukin-1 alpha (IL1a) Biomarker Activity (AID 2283070). As to conditions: primary human keratinocytes with fibroblasts; actives raise or lower the signal. Summed up: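 Primary skin co-culture (keratinocytes, foreskin fibroblasts), 24 h exposure; ELISA for IL-1a; bidirectional curve fit vs DMSO.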

Read-out in assay [9]: TIMP metallopeptidase inhibitor 2 (TIMP2), TIMP2 (gene 7077)
Description: BSK_KF3CT_TIMP2: BioMAP Diversity Plus: KF3CT Assay for TIMP metallopeptidase inhibitor 2 (TIMP2) Biomarker Activity (AID 2283071). As to conditions: primary human keratinocytes with fibroblasts; actives raise or lower the signal. In a few lines:
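Measurements come from ELISA detection of TIMP-2 at 24 hours in a dosed human keratinocyte and foreskin fibroblast co-culture. DMSO serves as negative control and baseline.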

Read-out in assay [10]: Transforming growth factor beta 1 (TGFb1), TGFB1 (gene 7040)
Description: BSK_KF3CT_TGFb1: BioMAP Diversity Plus: KF3CT Assay for Transforming growth factor beta 1 (TGFb1) Biomarker Activity (AID 2283072). Particulars: primary human keratinocytes with fibroblasts; actives raise or lower the signal. Summed up: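 TGF-b1 ELISA on a 24 h dosed co-culture of human keratinocytes and foreskin fibroblasts; cytotoxicity tracked in parallel cultures by SRB staining.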

Read-out in assay [11]: C-C motif chemokine 2 (Homo sapiens) (UniProt P13500)
The experiment in a line: BSK_KF3CT_MCP1: BioMAP Diversity Plus: KF3CT Assay for Monocyte Chemoattractant Protein 1 (MCP1/CCL2) Biomarker Activity (AID 2283073). As to conditions: primary human keratinocytes with fibroblasts; actives raise or lower the signal. In a few lines: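 Keratinocytes and foreskin fibroblasts were co-cultured, dosed with chemical, and sampled 24 h later. MCP-1 was quantified by ELISA, and the endpoint was analyzed with bidirectional fitting using DMSO as negative control.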

Read-out in assay [12]: Matrix Metallopeptidase 9 (MMP9), MMP9 (gene 4318)
Description: BSK_KF3CT_MMP9: BioMAP Diversity Plus: KF3CT Assay for Matrix Metallopeptidase 9 (MMP9) Biomarker Activity (AID 2283074).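 For AC50: MMP9 protein level quantified by ELISA in the co-culture.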 As to conditions: primary human keratinocytes with fibroblasts; actives raise or lower the signal. In a few lines:
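ELISA read-out of MMP-9 at 24 h post-dosing in a co-culture of human skin keratinocytes and foreskin fibroblasts. Gain or loss of signal was fitted in both directions against DMSO.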

Read-out in assay [13]: urokinase plasminogen activator (uPA), PLAU (gene 5328)
Description: BSK_KF3CT_uPA: BioMAP Diversity Plus: KF3CT Assay for urokinase plasminogen activator (uPA) Biomarker Activity (AID 2283075). As to conditions: primary human keratinocytes with fibroblasts; actives raise or lower the signal. Summed up: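 Skin co-culture (keratinocytes + foreskin fibroblasts), human primary; 24 h post-dose; uPA by ELISA; gain/loss fit vs DMSO baseline.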

Read-out in a further assay: CD40, CD40 (gene 958)
The experiment in a line: BSK_LPS_CD40: BioMAP Diversity Plus: LPS Assay for CD40 Biomarker Activity (AID 2283076). As to conditions: primary human HUVEC with PBMC; actives raise or lower the signal. Summed up: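 CD40 signal, measured by ELISA, is fitted in both directions relative to DMSO vehicle. The system is an LPS-driven human vascular primary co-culture of endothelial cells and PBMC, sampled 24 h after compound addition.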

Read-out in assay [14]: E-selectin (Homo sapiens) (UniProt P16581)
The experiment in a line: BSK_LPS_Eselectin: BioMAP Diversity Plus: LPS Assay for Eselectin Biomarker Activity (AID 2283077). Particulars: primary human HUVEC with PBMC; actives raise or lower the signal. In a few lines: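 Signal of E-selectin, detected by ELISA, served as the endpoint; cells were umbilical vein endothelium with PBMC, read 24 h after treatment. DMSO defined baseline, and both increases and decreases were fitted.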

Read-out in assay [15]: Interleukin-8 (IL8), CXCL8 (gene 3576)
Description: BSK_LPS_IL8: BioMAP Diversity Plus: LPS Assay for Interleukin-8 (IL8) Biomarker Activity (AID 2283078). Particulars: primary human HUVEC with PBMC; actives raise or lower the signal. Summed up: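 Endothelial cells and PBMC from human donors are co-cultured, treated with chemicals and LPS, then assayed for IL-8 by ELISA after 24 h. Parallel SRB staining (0.1% SRB after 10% TCA fixation, 560 nm) flags cytotoxicity.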

Assay [16] is described as follows: BSK_LPS_SRB: Viability Assessment in the BioMAP Diversity Plus: LPS Assay (AID 2283079).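 Note: total protein by sulforhodamine B absorbance as a cytotoxicity measure; measured one day after compound addition.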 As to conditions: primary human HUVEC with PBMC. Summed up:
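Overt cytotoxicity was gauged by sulforhodamine B total-protein staining in a primary human vascular endothelial and mononuclear cell co-culture 24 h post-dosing. Activity was fitted in both directions relative to DMSO.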

Read-out in assay [17]: Interleukin-1 alpha (IL1a), IL1A (gene 3552)
Description: BSK_LPS_IL1a: BioMAP Diversity Plus: LPS Assay for Interleukin-1 alpha (IL1a) Biomarker Activity (AID 2283080). Particulars: primary human HUVEC with PBMC; actives raise or lower the signal. Summed up:
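Measured: IL-1 alpha via ELISA at 24 h in LPS-activated human umbilical vein endothelium–PBMC co-culture. Baseline: DMSO, bidirectional fitting.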

Read-out in assay [18]: Monocyte Chemoattractant Protein-1 (MCP1), CCL2 (gene 6347)
The experiment in a line: BSK_LPS_MCP1: BioMAP Diversity Plus: LPS Assay for Monocyte Chemoattractant Protein-1 (MCP1) Biomarker Activity (AID 2283081). As to conditions: primary human HUVEC with PBMC; actives raise or lower the signal. In a few lines: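 LPS-stimulated HUVEC/PBMC co-culture; chemical, 24 h; MCP-1 by ELISA; bidirectional fit vs DMSO; cytotoxicity via SRB (0.1% stain, 10% TCA fix, 560 nm) in parallel wells.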

Read-out in assay [19]: Plasminogen activator inhibitor-1 (PAI1), SERPINE1 (gene 5054)
Description: BSK_hDFCGF_PAI1: BioMAP Diversity Plus: hDFCGF Assay for Plasminogen activator inhibitor-1 (PAI1) Biomarker Activity (AID 2283066). As to conditions: primary human foreskin fibroblasts; actives raise or lower the signal. Summed up:
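Human skin fibroblast cultures receive chemical for 24 h before PAI-1 is measured by ELISA; signal changes are fitted bidirectionally against DMSO-treated wells.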

E-selectin (Homo sapiens), sequence (P16581 whole entry, looked up): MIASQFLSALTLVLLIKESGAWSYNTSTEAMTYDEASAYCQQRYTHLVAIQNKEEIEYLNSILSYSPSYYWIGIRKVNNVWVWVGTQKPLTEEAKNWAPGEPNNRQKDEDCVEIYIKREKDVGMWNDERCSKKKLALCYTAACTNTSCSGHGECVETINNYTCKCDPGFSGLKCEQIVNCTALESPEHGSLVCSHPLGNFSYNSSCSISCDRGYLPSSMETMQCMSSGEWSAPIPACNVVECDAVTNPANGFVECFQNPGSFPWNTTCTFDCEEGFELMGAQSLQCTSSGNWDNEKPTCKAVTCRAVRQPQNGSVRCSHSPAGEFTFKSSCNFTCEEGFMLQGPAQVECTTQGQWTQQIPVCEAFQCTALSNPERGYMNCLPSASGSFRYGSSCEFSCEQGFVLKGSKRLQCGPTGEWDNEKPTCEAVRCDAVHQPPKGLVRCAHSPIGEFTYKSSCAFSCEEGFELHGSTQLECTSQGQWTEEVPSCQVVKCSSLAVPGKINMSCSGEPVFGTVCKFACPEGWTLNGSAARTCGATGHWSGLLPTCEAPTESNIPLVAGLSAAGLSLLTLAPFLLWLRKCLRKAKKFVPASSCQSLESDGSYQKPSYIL

Broadly, the AC50 is the concentration giving half of the maximal activity seen. Turning to `O=C(O)C1C2CCC(O2)C1C(=O)O` (centres undefined), the result in [1], in [2], in assay [3], in assay [5], in assay [6] and in assay [7] was inactive. The outcome was “inactive” in assay [8]; “inactive” in assay [9]; “inactive” in [10]; “inactive” in assay [11]; “inactive” in assay [13]; “inactive” with CD40, CD40 (gene 958). In addition, the outcome in assay [14], in assay [15] and in assay [18] was inactive. The AC50 in assay [4] is 18.6 µM (active); in assay [12], 28.7 µM (active); in assay [16], 18.6 µM (active); in [17] it was 18.6 µM (active).

With `CCOC(=O)[C@]1(c2ccccc2)Oc2ccccc2[C@@H]1N`, the AC50 in assay [1] was 30.2 µM (active); in assay [4] it was 36.6 µM (active); in assay [12] it was 31 µM (active); in the assay with CD40, CD40 (gene 958) it was 32.9 µM (active); in assay [15] it was 36.1 µM (active). The outcome in assay [3], in assay [5], in assay [6], in assay [7], in [8] and in assay [9] was inactive. The outcome in assay [10], in assay [11], in assay [13], in [14], in assay [16] and in [17] was inactive. Further, the result in [18] was inactive.

Turning to `c1ccc2c(c1)oc1ccccc12`, the outcome in assay [2], in assay [3], in [4], in assay [19], in [5] and in assay [6] was inactive. Besides, the result in [7], in assay [8], in assay [9], in assay [10], in assay [11] and in [12] was inactive. Moreover, the outcome in assay [13] is “inactive”; with CD40, CD40 (gene 958), “inactive”; in [14], “inactive”; in [15], “inactive”; in assay [16], “inactive”; in assay [17], “inactive”.

For `O=P(OCCCl)(OCCCl)OCCCl`, the result in [1], in assay [2], in assay [3], in assay [4], in assay [5] and in [6] was inactive. In addition, the outcome in [7], in assay [8], in [9], in assay [10], in [11] and in assay [12] was inactive. The outcome in [13] is “inactive”; with CD40, CD40 (gene 958), “inactive”; in assay [14] it was “inactive”; in assay [15], “inactive”; in assay [16] it was “inactive”; in assay [17], “inactive”. Further, the outcome in [18] was inactive.
